HepG2 viability = qHTS for Inhibitors of TGF-b: Cytotox Counterscreen; HepG2 CAGA-GFP viability, ATP luminescence, 18 h; Potency, µM (doses to about 46.1 µM), inactives show at the top dose activity change, negative = cytotoxicity, actives largely listed as cytotoxic; hit rate 0.76% among 410,000; AID 588856, 2011; also: potency is read from the fitted curve at half-maximal effect
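CellTiter-Glo luminescence gave cytotoxicity after 18 hours at 37 degrees C. The cells were HepG2 CAGA-GFP in 1% FBS DMEM, stimulated with 500 pg/mL TGF-beta after compound addition. %Activity was normalised to no-cell wells (complete cell-killing) and DMSO (no toxicity), and curves were fitted and classified.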
TDP1 block = qHTS Assay for Inhibitors of Tyrosyl-DNA Phosphodiesterase (TDP1); Tyrosyl-DNA phosphodiesterase 1 (Homo sapiens), Q9NUW8; recombinant TDP1, AlphaScreen DNA substrate cleavage; Potency, µM (doses to about 130 µM), for inactives: top-dose activity change, negative = inhibition, hits mostly inhibitors; hit rate 0.28% among 350,000; AID 485290, 2010; also: potency is read from the fitted curve at half-maximal effect; % is scaled to controls: 0 for no effect and ±100 for the full control effect; nearly all actives have a fitted effect of over 40% in size
Target sequence (Q9NUW8 whole entry, looked up): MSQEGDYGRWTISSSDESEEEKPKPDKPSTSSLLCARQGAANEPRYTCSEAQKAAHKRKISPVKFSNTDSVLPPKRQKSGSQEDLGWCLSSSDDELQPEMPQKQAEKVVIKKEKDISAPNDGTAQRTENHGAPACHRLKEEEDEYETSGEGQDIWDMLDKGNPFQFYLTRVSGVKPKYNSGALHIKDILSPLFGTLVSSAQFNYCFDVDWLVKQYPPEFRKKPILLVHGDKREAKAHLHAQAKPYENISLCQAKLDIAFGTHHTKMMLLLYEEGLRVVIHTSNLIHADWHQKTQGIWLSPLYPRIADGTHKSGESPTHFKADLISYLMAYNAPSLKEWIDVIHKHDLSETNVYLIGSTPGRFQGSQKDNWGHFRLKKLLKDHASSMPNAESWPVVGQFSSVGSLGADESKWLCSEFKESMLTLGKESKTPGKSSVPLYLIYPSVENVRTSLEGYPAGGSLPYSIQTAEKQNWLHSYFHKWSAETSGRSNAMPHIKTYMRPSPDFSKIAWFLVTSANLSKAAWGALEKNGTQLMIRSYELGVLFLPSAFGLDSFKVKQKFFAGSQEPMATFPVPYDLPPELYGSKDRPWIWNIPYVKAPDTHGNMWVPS
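Tdp1 1 nM final; 15 min RT w/ cpd; substrate 15 nM, 5 min; beads 10 ug/ml, 10 min; AlphaScreen read. Neg ctrl: no enzyme.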
DT40 TDP1 no CPT = qHTS for Inhibitors of human tyrosyl-DNA phosphodiesterase 1 (TDP1): qHTS in cells in absence of CPT. DT40 Tdp1-/- hTDP1 cells, no CPT, ATP luminescence, 48 h. Potency, µM (top dose mostly 46.2 µM), for the others: top-dose activity change, negative = growth inhibition, actives largely listed as inhibitors. hit rate 15% among 420,000. AID 686978, 2013; also: potency is read from the fitted curve at half-maximal effect; % is scaled to controls: 0 for no effect and ±100 for the full control effect; nearly all actives have a fitted effect of over 55% in size
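Seeded 400 DT40-hTDP1 cells/well (vehicle DMSO, no 20 nM CPT); pinned compounds; ≥48 hr at 37 °C; CellTiter-Glo luminescence as viability measure.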
IL-1B inflam inh = qHTS for Inhibitors of Inflammasome Signaling: IL-1-beta AlphaLISA Primary Screen. hit rate 4.7% among 360,000. activity change, % at 57.5 µM. THP-1 LPS/ATP IL-1B secretion, AlphaLISA, 16 h; active compounds read low. AID 743279, 2014; in the data active = activity change below about -50%; inconclusive = mostly about -30% to -49%; also: % is scaled to controls: 0 for no effect and ±100 for the full control effect
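Secreted IL-1B measured by AlphaLISA bead assay after 16 h compound exposure of THP-1 cells; compounds (final up to 57.5 uM) added 1 h before LPS (250 ng/mL) and ATP (1.25 mM) stimulation; lower signal means less secretion.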
DT40 TDP1 CPT = qHTS for Inhibitors of human tyrosyl-DNA phosphodiesterase 1 (TDP1): qHTS in cells in presence of CPT | chicken DT40 Tdp1-/-;hTDP1 cells + 20 nM CPT, ATP luminescence, 48 h | Potency, µM (highest dose often 46.2 µM), inactives show at the top dose activity change, negative = growth inhibition, hits mostly inhibitors | hit rate 12% among 420,000; also: potency is read from the fitted curve at half-maximal effect; % is scaled to controls: 0 for no effect and ±100 for the full control effect; nearly all actives have a fitted effect of over 55% in size
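Chicken DT40 Tdp1-/- cells stably complemented with human TDP1 were seeded at 400 cells/well in medium containing 20 nM camptothecin, exposed to pin-transferred compounds, and grown at 37 °C for at least 48 hr. Viability was read as ATP luminescence.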
TGFb SMAD3 inh = qHTS for Inhibitors of TGF-b; HepG2 CAGA-GFP TGF-b/SMAD3 reporter, GFP fluorescence, 18 h; TGF-beta stimulated, 500 pg/mL final; Potency, µM (top dose mostly 46.1 µM), inactives show top-dose activity, negative = inhibition, hits mostly inhibitors; hit rate 1.2% among 410,000; also: potency is read from the fitted curve at half-maximal effect; % is scaled to controls: 0 for no effect and ±100 for the full control effect; nearly all actives have a fitted effect of over 65% in size
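Smad-responsive CAGA-GFP expression was quantified in HEPG2 cells exposed to compounds and 500 pg/mL final TGF-beta for 18 h at 37 degrees C; unstimulated wells defined full inhibition.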
The depositor's hits bear a star; ? = inconclusive; . = not tested or not shown; [ ] = remark or other dose. Shown are actives, neighbours in structure and some others; about 19% of the full set was active somewhere. Unless noted, calls follow the shape of the dose curve; as a rule, active = well fitted curve in the direction sought with a large enough effect; inconclusive = small, poorly fitted or top-dose-only effect, or another doubt; inactive = no such curve, though single readings can be large; an effect the other way counts as inactive or inconclusive.

SMILES | HepG2 viability | TDP1 block | DT40 TDP1 no CPT | IL-1B inflam inh | DT40 TDP1 CPT | TGFb SMAD3 inh
O=C(NC1CCCCC1)C(c1ccccc1F)n1c(=O)c(-c2ccco2)nc2ccccc21 (centres undefined) | . | . | 16.4µM* | -2.8 | ? | .
CCCCc1c(C)nc2ccc(OC)cc2c1SCCC(=O)O | 0.0% | -9.6% | -16.8% | 50.8 | 4.8% | -12.1%
CCCc1[nH]c2ccc(C(=O)OC)cc2c1CCC | -32.8% | . | ? | -9.2 | ? | -12.0%
O=C(COc1ccc(Br)cc1CNC1CCCCC1)NCCc1ccccc1 | -49.3% | 0.0% | 16.4µM* | -97.4* | 18.4µM* | ?
C=C(CN(C)C)C(=O)c1cc(C)ccc1C | -107.2% | . | 1.03µM* | -101.4* | 0.581µM* | 2.51µM*
COc1ccc(/C=N/Nc2nnc(-c3ccccc3)c(=O)[nH]2)cc1 | -7.8% | 7.0% | 7.31µM* | -71.2* | 11.6µM* | -24.3%
O=C(N[C@H]1CCC(=O)N([C@H](CSc2ccc(Br)cc2)Cc2ccccc2)CC1)OCc1ccccc1 | -0.7% | 4.0% | 18.4µM* | -22.8 | ? | ?
COc1cc(C(=O)N(C)CCOc2ccccc2)ccc1OCC(=O)Nc1cccc(C(F)(F)F)c1 | -8.8% | . | 16.4µM* | -72.8* | 25.9µM* | ?
Cc1c(Cl)cccc1NC(=O)C(C)N(c1ccccc1)S(C)(=O)=O (centres undefined) | -14.0% | . | ? | . | -34.8% | ?
CCc1cnc2c(c1SCC(=O)Nc1cc(Cl)ccc1OC)c(=O)n(C)c(=O)n2C | -11.8% | 0.0% | 1.7% | . | -1.4% | 9.0%
CN(C)S(=O)(=O)N(CC(=O)NCCSCc1cccc(Cl)c1)c1ccccc1 | -35.1% | 1.1% | 23.1µM* | . | ? | ?
CCCn1c(SCC(=O)c2cc(C)n(-c3ccc4c(c3)OCO4)c2C)n[nH]c1=O | -5.1% | 5.6% | 6.51µM* | 8.6 | 23.1µM* | -20.0%
Cc1cccc(CSCCNC(=O)CN(c2ccccc2)S(=O)(=O)N(C)C)c1 | -23.3% | -1.1% | 20.6µM* | . | ? | .
CCOC(=O)C1=C(CN2CCN(c3cccc(Cl)c3)CC2)NC(=O)NC1c1ccc(Cl)cc1 (centres undefined) | -7.9% | 2.3% | 20.6µM* | . | ? | -0.5%
Cc1cc(C)c(C(N)=O)c(SCC(=O)c2cc(C)c(C)cc2C)n1 | -5.1% | 1.8% | -25.6% | 12.5 | -26.6% | -0.9%
Cc1c(C(=O)NN2CCOCC2)nn(-c2ccc(Cl)cc2Cl)c1-c1ccc(I)cc1 | . | 15.4% | 0.9% | . | -3.8% | .
COc1ccc(-c2nc3ccccc3s2)cc1NC(=O)COc1ccc(C)cc1 | -4.4% | 0.6% | . | . | . | 9.6%
Cc1csc(N2CCCC2c2nc3cc(C(F)(F)F)ccc3n2CCOCCO)n1 (centres undefined) | 0.2% | . | ? | -14.5 | 9.2µM* | 2.9%
COc1ccc(/C=N\NC(=O)c2cc(O)c(O)c(O)c2)cc1COc1ccc(C(=O)OCC(C)C)cc1 | -102.2% | . | 20.6µM* | 57.7 | ? | ?
Cc1ccc(C(=O)CN(CCC(=O)O)S(=O)(=O)c2ccc([N+](=O)[O-])cc2)cc1 | -3.5% | 2.8% | 1.0% | 42.4 | -2.2% | -6.5%
O=C(NC1CCCCCC1)C(Cc1ccccc1)n1cccc1 (centres undefined) | -10.6% | 3.9% | ? | -61.8* | ? | -4.0%
CCOC(=O)c1c(NC(=O)CN2C(=O)NC3(CCCCC3C)C2=O)sc(C)c1CC (centres undefined) | 0.0% | -9.6%[0.505 µM] | ? | -8.5 | ? | ?
CCOC(=O)C1=C(O)c2ccccc2C(=O)/C1=C\c1ccc(CC)cc1 | -52.8% | 5.3% | 20.6µM* | ? | 20.6µM* | -6.4%
Cc1ccc(S(=O)(=O)N2CCN(c3cc(-c4cccs4)nc4ccccc34)CC2)cc1 | -18.8% | . | -1.5% | . | -2.1% | 7.1%
COc1ccc(NC(=O)c2c(NC(=O)c3ccc(Br)cc3)sc3c2CCCC3)cc1 | -104.1% | -3.1%[12.3 µM] | 20.6µM* | . | ? | ?
SMILES | HepG2 viability | TDP1 block | DT40 TDP1 no CPT | IL-1B inflam inh | DT40 TDP1 CPT | TGFb SMAD3 inh
CCCC(=O)N1CCN(c2nc(CC(C)C)c3c(c2C#N)CCC3)CC1 | -26.6% | 4.0% | 23.1µM* | -71.9* | ? | -20.8%
Cc1cccc(C)c1OCCNC(=O)C(=O)NCc1ccco1 | 1.4% | 5.6% | 2.31µM* | 47.0 | 1.84µM* | -17.2%
CC(=O)c1ccc(OCC(O)CN2CCN(c3ccc(F)cc3)CC2)cc1 (centres undefined) | -6.3% | . | 23.1µM* | -0.9 | ? | -10.1%
CCc1cc(C(=O)Nc2cc(S(=O)(=O)N(C)C)ccc2C)sc1C | -73.6% | 0.0% | 13µM* | -16.8 | 14.6µM* | -28.9%
Nn1cnc2scc(-c3ccco3)c2c1=O | -0.6% | 1.4% | ? | -5.7 | ? | -6.8%
CCCCC[C@@H](C)N1C[C@@H](COCc2ccccc2)Oc2cc(N3CCC[C@@H]3COC)ccc2S1(=O)=O | . | . | 16.4µM* | 56.2 | ? | .
Cc1cc(NC(=O)c2ccc3c(c2)C(=O)N(c2cccc(C)c2C)C3=O)no1 | 3.0% | -0.4% | -1.9% | 9.5 | -8.8% | -2.8%
Cc1noc(C)c1NC(=O)Nc1ccc2c(c1)C(=O)N([C@H](C)CO)C[C@H](C)[C@H](CN(C)C(=O)NC1CCCCC1)OCCCC[C@@H](C)O2 | -8.5% | . | 3.7% | 6.7 | 5.3% | 6.6%
CCC(C)OC(=O)/C(C#N)=C\c1ccc(-c2cccc(C(F)(F)F)c2)o1 (centres undefined) | 3.4% | -5.7%[12.3 µM] | ? | . | -26.3% | 3.4%
O=C(NCCNC(=O)c1cc(OCC(F)(F)F)ccc1OCC(F)(F)F)Nc1ccc(Cl)cc1 | -3.2% | 0.0% | 7.4% | -5.7 | -18.0% | 12.7%
CN(Cc1ccccc1)C(=O)c1nc[nH]c1C(=O)N(C)Cc1ccccc1 | -1.9% | 1.6% | -17.9% | 10.6 | -2.4% | -18.7%
CCCCC(=O)Nc1cc2nn(-c3ccc(OCC)cc3)nc2cc1C | 6.9% | . | -23.1% | . | -2.3% | -1.8%
CCCCNC(=O)c1ccc2c(c1)N(C)C(=O)c1ccccc1S2 | -10.9% | . | ? | -0.9 | ? | 5.9%
O=C(c1ccc(Cl)s1)N1CCN(c2nc3ccccc3s2)CC1 | 3.9% | 3.7% | 16.4µM* | -14.2 | ? | -7.3%

From PubChem
